Test [1] in a line: antimalarial activity against Dd2 strain (AID 2302;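 active means growth inhibition above 50% at the single 2 µM test dose, taken to imply half-maximal potency below 2 µM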;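 further: 0% = DMSO untreated growth and 100% = chloroquine plus artemisinin killed control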). The note with it: P. falciparum Dd2 in RBCs, LDH growth readout, 72 h; at 2 µM; active compounds read high.
Test [2] is described as follows: human hepatoma cell viability loss – ATP luminescence, cytotoxicity control for P. falciparum antimalarial project, primary screen (AID 2303;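 active means inhibition above 50%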;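 further: 0% = DMSO wells and 100% = digitonin-killed cells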). Conditions: HepG2 viability, 24-48 h, at 10 µM, active compounds read high.
Test [3] addresses L-lactate dehydrogenase (Plasmodium falciparum (isolate CDC / Honduras)) (UniProt Q27743). In words: PfLDH activity inhibition – cell lysate, 3D7 strain, counter-screen for P. falciparum growth inhibition project (AID 2304).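 Further: 0% = vehicle and 100% = reference inhibitor.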 Conditions: P. falciparum 3D7 crude extract, LDH APAD/NBT absorbance; at 2 µM; active compounds read high. On the technique in general: A counterscreen serves to expose hits that act by an unwanted route or on another target.

The nature of test [4]: inhibition of 3D7 malaria parasite growth – strain 3D7 (AID 2306).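 Further: 0% = DMSO wells and 100% = chloroquine plus artemisinin control wells.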 Conditions: P. falciparum 3D7 erythrocytic growth, LDH absorbance, 72 h; at 2 µM; active compounds read high.
In test [5] the target is Calcium-dependent protein kinase 1 (Plasmodium falciparum (isolate 3D7)) (UniProt P62344). In words: PfCDPK1 kinase inhibitors, biochemical, TCAMS library (AID 1159585; cut-off not given, nearly all actives have IC50 up to about 0.98 µM;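 further: inhibitors leave more ATP so luminescence rises with inhibition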). The note with it: recombinant PfCDPK1, Kinase-Glo ATP depletion luminescence. Background: Kinase-Glo reads ATP consumption through a luciferase reaction.
Chain of Calcium-dependent protein kinase 1 (Plasmodium falciparum (isolate 3D7)) (P62344 whole entry, looked up): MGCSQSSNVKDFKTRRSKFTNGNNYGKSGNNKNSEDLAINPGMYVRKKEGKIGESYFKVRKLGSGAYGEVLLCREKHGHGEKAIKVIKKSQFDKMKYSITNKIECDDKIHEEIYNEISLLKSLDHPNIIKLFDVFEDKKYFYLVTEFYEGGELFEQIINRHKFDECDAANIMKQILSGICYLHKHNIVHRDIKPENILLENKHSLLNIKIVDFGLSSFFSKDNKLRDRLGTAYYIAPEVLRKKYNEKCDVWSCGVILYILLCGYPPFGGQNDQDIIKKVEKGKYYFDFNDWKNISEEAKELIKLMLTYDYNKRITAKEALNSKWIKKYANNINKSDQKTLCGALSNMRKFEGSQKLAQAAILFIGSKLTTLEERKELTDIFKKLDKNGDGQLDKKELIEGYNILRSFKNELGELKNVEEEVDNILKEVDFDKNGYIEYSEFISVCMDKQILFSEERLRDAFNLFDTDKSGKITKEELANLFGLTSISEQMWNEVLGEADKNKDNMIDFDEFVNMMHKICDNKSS
Test [6] deals with Plasmodium falciparum protein kinase 6 (PK6, PF3D7_1337100) (UniProt Q8IDW1). Kind of test: PfPK6 kinase inhibitors, biochemical, TCAMS library (AID 1159586). The note with it: recombinant PfPK6, Kinase-Glo ATP depletion luminescence.
Chain of Plasmodium falciparum protein kinase 6 (PK6, PF3D7_1337100) (Q8IDW1 1-305): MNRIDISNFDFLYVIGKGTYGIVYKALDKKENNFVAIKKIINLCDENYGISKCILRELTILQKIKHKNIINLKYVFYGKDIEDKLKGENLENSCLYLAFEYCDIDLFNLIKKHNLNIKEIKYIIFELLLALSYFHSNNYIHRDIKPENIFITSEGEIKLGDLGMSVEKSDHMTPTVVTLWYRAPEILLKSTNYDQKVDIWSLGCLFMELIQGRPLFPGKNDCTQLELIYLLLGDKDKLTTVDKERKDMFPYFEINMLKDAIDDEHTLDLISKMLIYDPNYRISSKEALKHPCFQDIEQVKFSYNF
Test [7] has as its target Protein kinase 7 (PK7), Plasmodium falciparum 3D7 (PF3D7_0213400) (UniProt Q7YTF7). Kind of test: inhibition of Plasmodium PK7 catalytic activity – biochemical, TCAMS antimalarial set, Kinase-Glo luminescence (AID 1159587). The note with it: recombinant PfPK7, Kinase-Glo ATP depletion luminescence.
In test [8] the target is Calcium-dependent protein kinase 4 (Plasmodium falciparum (isolate 3D7)) (UniProt Q8IBS5). Kind of test: PfCDPK4 kinase inhibitors, biochemical, TCAMS library (AID 1159588; cut-off not given, nearly all actives have IC50 up to about 0.91 µM). The note with it: recombinant PfCDPK4, Kinase-Glo ATP depletion luminescence.
Chain of Calcium-dependent protein kinase 4 (Plasmodium falciparum (isolate 3D7)) (Q8IBS5 whole entry, looked up): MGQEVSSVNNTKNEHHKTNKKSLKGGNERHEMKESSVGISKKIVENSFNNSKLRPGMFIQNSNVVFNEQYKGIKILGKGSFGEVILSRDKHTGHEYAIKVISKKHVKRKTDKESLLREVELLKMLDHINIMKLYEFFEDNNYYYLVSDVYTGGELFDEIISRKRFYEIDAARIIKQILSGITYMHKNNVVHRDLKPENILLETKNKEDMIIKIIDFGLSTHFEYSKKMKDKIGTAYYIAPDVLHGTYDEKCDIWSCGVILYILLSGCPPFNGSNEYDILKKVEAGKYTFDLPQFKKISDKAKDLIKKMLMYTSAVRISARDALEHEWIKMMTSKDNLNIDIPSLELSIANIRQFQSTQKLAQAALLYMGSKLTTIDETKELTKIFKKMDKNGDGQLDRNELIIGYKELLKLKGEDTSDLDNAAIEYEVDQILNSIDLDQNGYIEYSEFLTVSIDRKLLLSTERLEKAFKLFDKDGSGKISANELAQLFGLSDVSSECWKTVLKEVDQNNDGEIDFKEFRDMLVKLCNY

Our source for the growth inhibition, inhibition and outcome values is PubChem BioAssay.

Molecules are shown by their SMILES. Values without a mark were called inactive. For part of these data: Measured potencies and affinities stand elsewhere. Calls of active or inactive are those of the source. Unless noted, how the calls were made is not given here.

Chain of L-lactate dehydrogenase (Plasmodium falciparum (isolate CDC / Honduras)) (Q27743 whole entry, looked up): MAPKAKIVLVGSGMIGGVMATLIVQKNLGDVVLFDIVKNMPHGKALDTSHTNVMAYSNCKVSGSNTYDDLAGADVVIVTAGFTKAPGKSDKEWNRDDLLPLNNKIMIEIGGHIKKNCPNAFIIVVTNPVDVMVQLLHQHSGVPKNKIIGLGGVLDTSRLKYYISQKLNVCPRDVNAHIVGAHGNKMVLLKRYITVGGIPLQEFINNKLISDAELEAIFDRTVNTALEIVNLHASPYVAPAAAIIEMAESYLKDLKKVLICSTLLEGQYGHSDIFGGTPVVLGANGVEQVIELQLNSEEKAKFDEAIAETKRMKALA
Chain of Protein kinase 7 (PK7), Plasmodium falciparum 3D7 (PF3D7_0213400) (Q7YTF7 1-343): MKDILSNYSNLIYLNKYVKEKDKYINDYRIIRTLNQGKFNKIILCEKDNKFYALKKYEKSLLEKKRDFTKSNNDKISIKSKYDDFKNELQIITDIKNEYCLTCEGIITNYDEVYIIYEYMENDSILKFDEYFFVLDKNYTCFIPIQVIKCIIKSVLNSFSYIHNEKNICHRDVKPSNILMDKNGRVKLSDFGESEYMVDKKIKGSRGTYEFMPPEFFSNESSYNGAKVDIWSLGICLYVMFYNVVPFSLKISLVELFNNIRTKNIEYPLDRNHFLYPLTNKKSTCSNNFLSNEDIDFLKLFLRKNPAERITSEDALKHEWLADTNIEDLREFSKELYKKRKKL

With `C=CCn1c(=N)c(C(=O)NCc2ccc(F)cc2)cc2c(=O)n3cccc(C)c3nc21`, the growth inhibition in test [1] was 11%; in test [4] it was 92% (active). Besides, the inhibition (as a rule, the relative decrease from the control value, in per cent) in test [2] was 16%; in test [3], -2%. In addition, the outcome in test [5], in test [6], in test [7] and in test [8] was inactive.
Take `CC(=O)Nc1ccc(S(=O)(=O)Nc2ccc(Nc3nc(C)cc(N(C)C)n3)cc2)cc1`: the growth inhibition is 22% in test [1] and 100% (active) in test [4]. Besides, the inhibition in test [2] is -2%; in test [3], -1%. Further, the outcome in test [5], in test [6], in test [7] and in test [8] was inactive.
Take `CS(=O)(=O)NCCCNCc1ccc(-c2cccc(-c3nc4ccc(C(F)(F)F)cc4[nH]3)c2)cc1`: the growth inhibition is 83% (active) in test [1] and 100% (active) in test [4]. Besides, the inhibition was 17% in test [2] and 1% in test [3]. Further, the result in test [5], in test [6], in test [7] and in test [8] was inactive.
Take `CCc1nc2nc(C)cc(Nc3ccc(F)c(Cl)c3)n2n1`: the growth inhibition in test [1] is 77% (active); in test [4], 90% (active). Moreover, the inhibition in test [2] is 2%; in test [3], -3%. The result in test [5], in test [6], in test [7] and in test [8] was inactive.
On to `NC1=Nc2ccc(Cl)cc2C1(O)c1ccccc1` (stereo not drawn), for which the growth inhibition in test [1] was 51% (active); in test [4], 100% (active). Further, the inhibition in test [2] and in test [3] was -3% throughout. For the same compound, the result in test [5], in test [6], in test [7] and in test [8] was inactive.
Take `CCCc1c(C(=O)Nc2ccc3c(c2)CCN(C2CCC2)CC3)cnn1-c1ccc(Cl)cc1`: the growth inhibition was 12% in test [1] and 92% (active) in test [4]. Also, the inhibition was 64% (active) in test [2] and 2% in test [3]. Besides, the result in test [5], in test [6], in test [7] and in test [8] was inactive.
Regarding `Cc1ccc(-c2cnc(N)c3cc(-c4ccnc(N)n4)ccc23)cc1`, the growth inhibition in test [1] is 94% (active); in test [4] it was 99% (active). The inhibition in test [2] is 41%; in test [3], -5%. The outcome in test [5], in test [6], in test [7] and in test [8] was inactive.
For `COc1cccc(CN2CCC3(CC2)CN(C(=O)Nc2ccc(Cl)c(Cl)c2)C3)c1`, the growth inhibition in test [1] was 2%; in test [4] it was 97% (active). For the same compound, the inhibition in test [2] was 29%; in test [3], 2%. Moreover, the result in test [5], in test [6], in test [7] and in test [8] was inactive.
In the case of `Cc1cc(NCCCCCCCCNc2cc(C)nc3ccccc23)c2ccccc2n1`, the growth inhibition is -1% in test [1] and 101% (active) in test [4]. Also, the inhibition in test [2] was 59% (active); in test [3], -1%. Further, the result in test [5], in test [6], in test [7] and in test [8] was inactive.
On to `Cc1cc(NN=Cc2ccccc2)c2cc(F)ccc2n1`, for which the growth inhibition is 94% (active) in test [1] and 101% (active) in test [4]. The inhibition in test [2] is 11%; in test [3] it was -1%. For the same compound, the result in test [5], in test [6], in test [7] and in test [8] was inactive.
Take `O=C(Nc1ccc(Cl)cc1)Nc1ccc(-c2csc(-c3nc4ccccc4[nH]3)c2)cc1`: the growth inhibition in test [1] is 40%; in test [4], 90% (active). Besides, the inhibition in test [2] was 59% (active); in test [3], -4%. In addition, the result in test [5], in test [6], in test [7] and in test [8] was inactive.
Regarding `CN1CCN(c2ccnc3ccc(NC(=O)Cc4ccc(OCc5ccccc5)cc4)cc23)CC1`, the growth inhibition is 89% (active) in test [1] and 100% (active) in test [4]. For the same compound, the inhibition in test [2] is 6%; in test [3], -1%. In addition, the outcome in test [5], in test [6], in test [7] and in test [8] was inactive.
As to `O=C(Nc1ccc(-c2nc3ccccc3[nH]2)cc1)C1CCCN(CC2CC2)C1` (stereo not drawn), the growth inhibition in test [1] is 8%; in test [4], 89% (active). Also, the inhibition in test [2] is 6%; in test [3], 0%. Also, the outcome in test [5], in test [6], in test [7] and in test [8] was inactive.
With `COc1cc(Cc2cnc(N)nc2N)c2c(c1OC)OC(C)C=C2` (stereo not drawn), the growth inhibition in test [1] is 1%; in test [4], 87% (active). Moreover, the inhibition in test [2] was -1%; in test [3], 6%. In addition, the outcome in test [5], in test [6], in test [7] and in test [8] was inactive.
Regarding `COc1ccc(N2C(=O)c3c(c4ccccc4n3C)C2c2ccccc2O)cc1` (stereo not drawn), the growth inhibition in test [1] was 91% (active); in test [4] it was 96% (active). Moreover, the results for the inhibition in test [2] and in test [3] were 32% and 3%, respectively. The result in test [5], in test [6], in test [7] and in test [8] was inactive.
`Oc1ccc(Cl)c2c1C(c1ccccc1)=NCC2`: the growth inhibition in test [1] is 43%; in test [4], 95% (active). The figures for the inhibition in test [2] and in test [3] were -9% and -4%, respectively. Besides, the outcome in test [5], in test [6], in test [7] and in test [8] was inactive.
Turning to `Cn1cc(CCNc2ccnc(N3CCC(c4ncc[nH]4)CC3)n2)c2ccccc21`, the growth inhibition in test [1] was 5%; in test [4] it was 92% (active). In addition, the values for the inhibition in test [2] and in test [3] were 12% and 3%, respectively. For the same compound, the result in test [5], in test [6], in test [7] and in test [8] was inactive.
Turning to `O=C(Nc1ccc(-c2oc(C(=O)NCCc3cccc(Cl)c3)cc2-c2ccncc2)cc1)Nc1cccc(Cl)c1`, the results for the growth inhibition in test [1] and in test [4] were 84% (active) and 99% (active), respectively. The inhibition was 13% in test [2] and -1% in test [3]. Also, the outcome in test [5], in test [6], in test [7] and in test [8] was inactive.
On to `Cc1c(CCC#N)c(NCc2ccccc2)n2c(nc3ccccc32)c1C#N`, for which the figures for the growth inhibition in test [1] and in test [4] were 99% (active) and 100% (active), respectively. Also, the inhibition is 16% in test [2] and 2% in test [3]. Moreover, the outcome in test [5], in test [6], in test [7] and in test [8] was inactive.
Regarding `Cc1cc(CN2CC[C@H](NC(=O)c3ccc(Cl)c(Cl)c3)C2)ccc1OC1CCN(Cc2ccccc2)CC1`, the growth inhibition in test [1] is 29%; in test [4] it was 98% (active). In addition, the inhibition was 59% (active) in test [2] and -2% in test [3]. Moreover, the result in test [5], in test [6], in test [7] and in test [8] was inactive.
For the compound `O=C(NC1CCC(CCN2Cc3cccc(C(F)(F)F)c3C2)CC1)c1cccc(-c2cccnc2)c1` (stereo not drawn), the values for the growth inhibition in test [1] and in test [4] were 67% (active) and 100% (active), respectively. The inhibition in test [2] is 26%; in test [3], 2%. Besides, the result in test [5], in test [6], in test [7] and in test [8] was inactive.
